# Bioassay records: PubChem, National Center for Advancing Translational Sciences (NCATS)
# Sampled rows, rich in hits. Any-hit rate of the full collection: about 21%.
# Pf growth 48h – P. falciparum growth inhibition at 48 hours (one generation) | P. falciparum luciferase growth in erythrocytes, 48 h | Potency, µM (highest dose often 28.7 µM), without a hit: at the top dose activity change, negative = inhibition, usual class: inhibitors | actives 5.9% (n = 310,000) | AID 504832; note: potency is the fitted concentration of half-maximal effect; % is set by controls: 0 for no effect and ±100 for the full control effect
#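 Read-out is firefly luciferase luminescence from an integrated reporter in P. falciparum, so falling signal marks reduced parasite growth. Infected erythrocytes were at 2% hematocrit and 0.1% parasitemia (final) in Albumax-supplemented RPMI 1640.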
# Shiga inhibitor – inhibitors of Shiga toxin in Vero cells; Vero cells, Shiga toxin protein synthesis inhibition reporter; inhibition, % at 38.7 µM; actives 9.2% (n = 290,000); AID 2315; in the data active = inhibition mostly above about 28%, no sharp cut-off; inactive = mostly below about 43%; note: 0% is about no effect
# CHX counter – affects cycloheximide protein synthesis inhibition readout, counter-screen; cell reporter, cycloheximide protein synthesis inhibition counterscreen; max response, %; actives 12% (n = 300,000); AID 2314; in the data active = max response mostly above about 13%, no sharp cut-off; inactive = mostly below about 14%; note: read at 38.3 µM for the half of the compounds with a filed dose; 0% is about no effect
# NS1 function inh – inhibitors of influenza NS1 protein function; Potency, µM (doses to about 46.1 µM), for inactives: at the top dose activity, positive = more growth; actives 0.4% (n = 270,000); AID 2326; calls by dose curve; note: potency is the fitted concentration of half-maximal effect; actives are rising curves; nearly all actives have a fitted effect of over 50% in size
#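 A cell-based growth assay was used: compounds that relieve NS1-induced slow growth of budding yeast raise OD600. Assay medium was yeast nitrogen base with ammonium sulphate and -URA supplement, pH 6.0, with 2% galactose.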
# Sm TGR block – blocks Schistosoma mansoni thioredoxin glutathione reductase; purified TGR, DTNB reduction, TNB absorbance 405 nm; Potency, µM (top dose mostly 114 µM), inactives show at the highest dose activity change, negative = inhibition, hits mostly inhibitors; actives 3% (n = 360,000); note: potency is the fitted concentration of half-maximal effect; % is set by controls: 0 for no effect and ±100 for the full control effect; nearly all actives have a fitted effect of over 60% in size
#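 Kinetic colorimetric format: TGR-catalysed, NADPH-driven DTNB reduction monitored via TNB absorbance. Enzyme dispensed at 20 nM; compound exposure 15 min at room temperature before reaction start.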
# Pf growth 96h – inhibits malaria parasite growth, 96 h | actives 6.9% (n = 320,000) | AID 504834 | Potency, µM (highest dose often 28.7 µM), inactives show at the top dose activity change, negative = inhibition, most hits filed as inhibitors | P. falciparum luciferase reporter growth, 96 h; note: potency is the fitted concentration of half-maximal effect; % is set by controls: 0 for no effect and ±100 for the full control effect
#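 Erythrocytes infected with luciferase-expressing P. falciparum were dispensed at 2% hematocrit and 0.05% parasitemia (final), then incubated with compounds 96 hours at 37 C in 5% CO2. Luminescence after detection reagent addition reported growth.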
# Active calls of the source: *; ? = inconclusive; / = no result shown; + = active, no number; [ ] = another dose, or the depositor's remark. Unless noted, calls come from the whole dose curve; as a rule, active = well fitted curve in the direction sought with a large enough effect; inconclusive = small, poorly fitted or top-dose-only effect, or another doubt; inactive = no such curve, though single readings can be large; an effect the other way counts as inactive or inconclusive.
SMILES,Pf growth 48h,Shiga inhibitor,CHX counter,NS1 function inh,Sm TGR block,Pf growth 96h
CCOc1ccc(C2C(C(=O)c3ccco3)=C(O)C(=O)N2CCCn2ccnc2)cc1OC (centres undefined),25.7%,11.5,15.5*,2.5%,-21.3%,28.0%
O=C(C1CCN(c2nc3ccc(Br)cc3s2)CC1)N1CCC2(CC1)OCCO2,41.0%,59.2*,29.6*,?,-3.1%,4.65µM*
CCN(CC)c1ccc2cc(C(N)=O)c(=O)oc2c1,108.9%,12.1,22.8*,-13.9%,-7.9%,10.4µM*
COc1ccc(/C=C(\C#N)C(=O)Nc2cc(S(=O)(=O)N3CCCCC3)ccc2N2CCCCC2)cc1,?,-2.3,-1.7,?,-1.7%,8.28µM*
Cc1ccc(Cn2ccc(=O)c(OCc3c(Cl)cccc3Cl)c2C)cc1,/,-11.7,-0.8,-0.6%,-22.5%,4.15µM*
O=C(NCc1ccccn1)C(=O)Nc1cc2c3c(c1)CC(=O)N3CCC2,?,/,/,/,0.1%,-10.7%
COc1cccc(C(C(=O)NCc2ccco2)N(Cc2ccco2)C(=O)Cn2nnc3ccccc32)c1 (centres undefined),0.1%,-9.6,-1.7,13.4%,1.4%,-4.6%
COc1ccc(NC(=O)c2nc(S(C)(=O)=O)ncc2N(Cc2ccc(C)cc2)Cc2ccco2)cc1Cl,/,/,/,/,0.0%,/
O=C(Nc1ccc2oc(-c3cccc(F)c3)nc2c1)c1ccccc1F,85.0%,-6.4,7.7,2.7%,1.6%,/
O=C(COc1ccccc1)N1CCN(c2nnc(-c3ccccc3)c3ccccc23)CC1,?,-16.8,-5.3,-41.7%,-6.0%,10.4µM*
O=C(O)/C=C/C(=O)Nc1ccc(C(=O)c2ccccc2)cc1,-19.0%,-12.4,-1.3,-4.9%,-15.3%,?
CSc1ccccc1C(=O)Nc1ccc2c(c1)CCC2,101.1%,41.1*,20.9,-13.3%,-1.9%,92.1%
COc1ccc(-n2c(C)cc(/C=N/Nc3nnc(C)n3N)c2C)cc1,?,33.0,19.3*,-10.8%,?,72.8%
COC(=O)c1ccccc1OCC(=O)N1CCN(c2ccc(F)cc2)CC1,-3.3%,-12.7,-2.1,-0.4%,10.7%,80.6%
CC(=O)N1CCc2c(sc3c2c(=O)n(Cc2ccccc2)c(=O)n3CC(=O)NCC2CCCO2)C1 (centres undefined),0.37µM*,-6.0,-2.1,-6.2%,1.9%,15.0%
Cc1cccc(OCC(=O)N2CCN(c3nnc(-c4ccccc4)c4ccccc34)CC2)c1,?,-3.3,-0.6,-12.4%,4.9%,?
CCOC(=O)C1CCN(C(=O)c2ccc(OCC)c(OCC)c2)CC1,-22.0%,-16.4,-2.2,-0.7%,-8.1%,14.7µM*
O=C(Nc1nc2c(Cl)ccc(Cl)c2s1)c1ccco1,/,-12.2,-3.8,-9.3%,0.4%,27.1%
COc1cc2ccccc2cc1C(=O)Nc1ccc2oc(-c3cc(Br)ccc3Cl)nc2c1,/,/,/,/,-0.1%,/
O=C(Nc1ccc2c(c1)OCO2)c1cn(Cc2ccc(F)cc2)nn1,39.2%,41.8*,18.1,0.1%,0.2%,?
COC(=O)c1ccc(OC)c(CSc2nnc(-c3ccc(C(C)(C)C)cc3)o2)c1,/,-10.4,-4.7,16.9%,10.0%,0.657µM*
CS(=O)(=O)OCC(O)C(O)COS(C)(=O)=O (centres undefined),-11.3%,/,/,/,/,-16.1%
CC(C)N(Cc1nccn1C)C(=O)c1cc(COc2ccc(F)cc2Cl)on1,?,18.6,0.9,-1.8%,-14.5%,-27.3%
CN(CC(=O)Nc1ccc2c(c1)CCC2)CC(=O)Nc1ccccc1Br,4.8%,-15.9,-0.9,/,2.5%,9.9%
COc1ccc(CNC(=O)CN(Cc2ccccc2)S(=O)(=O)c2ccc(Cl)cc2)cc1,/,7.9,2.8,5.4%,4.9%,?
COc1cc2oc(=O)cc(-c3cccc(-c4ccc(C(C)=O)cc4)c3)c2c(OC)c1OC,/,+,39.3*,/,/,/
CCN1CCN(Cc2ccc(OC(F)(F)F)cc2)CC1,6.6%,-5.3,-1.3,5.0%,-1.6%,/
CCc1ccccc1N(C)S(=O)(=O)c1cc(-c2cc(C)no2)ccc1OC,?,-5.3,18.8,7.9%,9.3%,?
CN(Cc1ccc(O)cc1)C1CCCCC1,-3.6%,9.7,-6.0,21.5%,-8.8%,-12.8%
Cc1nc2ccc3nc(NC(=O)c4ccco4)sc3c2s1,/,/,/,-3.5%,/,/
